Compound activity as filed in PubChem BioAssay.
KB-V1 MDR tox: KB-V1 MDR subline cytotoxicity; KB-V1 MDR cells viability, CellTiter-Glo, 72 h; Potency, µM (doses to about 46.1 µM), usual class: cytotoxic; AID 1347076; actives 3.4% (n = 400,000); also: % is scaled to controls: 0 for no effect and ±100 for the full control effect; nearly all actives have a fitted effect of over 60% in size
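KB-V1 cells (P-gp-expressing MDR subline of KB-3-1) in phenol-red-free DMEM with 10% FBS were exposed to library compounds over a concentration series for 72 h at 37 degrees C. Viability read by CellTiter-Glo luminescence; concentration-effect curves fitted after normalization.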
KB-3-1 cytotox: KB-3-1 parental cell cytotoxicity. KB-3-1 viability, CellTiter-Glo ATP luminescence, 72 h. Potency, µM (top dose mostly 46.1 µM), actives largely listed as cytotoxic. actives 1.4% (n = 400,000); also: % is scaled to controls: 0 for no effect and ±100 for the full control effect; nearly all actives have a fitted effect of over 60% in size
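Here the drug-naive KB-3-1 line serves as comparator for MDR sub-line selectivity; cells received compound titrations, 72 h at 37 °C, then CellTiter-Glo readout.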
PINK1 expr mod: modulators of PINK1 expression; PINK1 immunofluorescence, high-content cytometry, 24 h; Potency, µM (series often up to 76.6 µM), without a hit: at the highest dose activation (PINK1 increase), hits mostly activators; actives 0.2% (n = 410,000); AID 624263; active = well fitted activation curve with a large enough effect; inconclusive = small, poorly fitted or top-dose-only effect; cell line not stated here; also: % of control where 0% means no effect; nearly all actives have a fitted effect of over 65% in size
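Decision-based qHTS: stable cells, 24 h exposure to five compound concentrations, CCCP as control. Fixed cells stained for PINK1 plus nuclear, mitochondrial and cell markers, cytometer read.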
SW480 rereplic: inducers of DNA re-replication in SW480 colon cancer cells; SW480 DNA re-replication, Hoechst DNA content imaging, 48 h; Potency, µM (series often up to 46.1 µM), inactives show at the top dose re-replication activation, hits mostly activators; actives 1.8% (n = 340,000); AID 624297; also: % of control where 0% means no effect; nearly all actives have a fitted effect of over 55% in size
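Image-based DNA-content assay: after two days of treatment, nuclei were labelled with the DNA dye Hoechst and imaged, and hits were compounds raising the count of nuclei showing high fluorescence intensity.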
MCF10A rerep: induces DNA re-replication in MCF 10a normal breast cells. MCF 10A DNA re-replication, Hoechst nuclear intensity, 48 h. Potency, µM (series often up to 46.1 µM), without a hit: at the top dose activity, positive = re-replication, actives largely listed as activators. actives 2.9% (n = 350,000). AID 624296; also: % of control where 0% means no effect; nearly all actives have a fitted effect of over 50% in size
Numbers without * were called inactive; i = inactive; ? = inconclusive; · = no result shown; ! = not active in a repeat; [ ] = dose if it differs, or a comment. An excerpt weighted towards active compounds, which were near 6.7% of everything screened. Unless noted, calls follow the shape of the dose curve; as a rule, active = well fitted curve in the direction sought with a large enough effect; inconclusive = small, poorly fitted or top-dose-only effect, or another doubt; inactive = no such curve, though single readings can be large; an effect the other way counts as inactive or inconclusive. Potency is read from the fitted curve at half-maximal effect.

SMILES | KB-V1 MDR tox | KB-3-1 cytotox | PINK1 expr mod | SW480 rereplic | MCF10A rerep
CCOC(=O)N1CCN(C(=O)c2oc3ccc(S(=O)(=O)N(CC)CC)cc3c2C)CC1 | i | i | 0% | -1% | 14%
O=C1C=C(NCc2ccncc2)CC(c2ccccc2)C1 (stereo not drawn) | i | i | 2% | 0% | 3%
Cc1ccc(Oc2cc(C)nc(-c3ccccc3O)n2)cc1 | i | i | 9% | 4% | ?
CCc1nnc(NC(=O)c2ccc(COc3ccccc3)o2)s1 | 15µM* | i | 26%[38.3 µM] | -2% | 13%
Cc1ccc(-c2cc(C(=O)N/N=C/C(Br)=C/c3ccccc3)n[nH]2)o1 | ? | i | -4% | 15µM* | 13µM*
COc1ccc(-c2c(-c3ccsc3)oc3ccc(N4CCOCC4)cc23)cn1 | i | i | 2% | 4% | 18µM*
Cc1cccc(C)c1NC(=O)CSc1nc2ccccc2c(=O)[nH]1 | 16µM* | i | 64%[38.3 µM] | -1% | 5%
O=S1(=O)CCO[C@H]2CCCC[C@@H]2N1Cc1ccccc1 | i | i | · | · | ·
COc1ccc(CN(C)C(C)C(=O)Nc2ccc([N+](=O)[O-])cc2Cl)cc1OC (stereo not drawn) | 5.2µM* | i | 1% | ? | 18%
CC1CCCCC1NC(=O)NC(=O)CCl (stereo not drawn) | i | ? | 4% | 6.5µM* | ?
COc1ccc(C(=O)Nc2sc3c(c2C(=O)O)CC(C)(C)OC3)cc1 | ? | ? | 0% | -4% | 3%
NNC(=O)CN1CCN(c2ncc(C(F)(F)F)cc2Cl)CC1 | i | i | 1% | 3% | 6%
COc1cc(C(=O)NCC(=O)N2CCN(S(=O)(=O)c3cc(C)ccc3C)CC2)cc(OC)c1OC | ? | 3.3µM* | 2% | 8.2µM* | ?
Cc1nnn(-c2nonc2N)c1C(=O)N/N=C/c1ccccc1O | ? | ? | 3% | 2.6µM* | -4%
O=C(CNCc1ccccc1)Nc1cccc(Cl)c1Cl | i | i | 1% | 3% | 24%
Cc1ccc(-n2ncc(C(=O)Nc3ccc4c(c3)OCO4)c2C2CCN(C(=O)OC(C)(C)C)CC2)c(C)c1 | i | i | -2% | · | ·
Oc1cccc2ccc(/C=C/c3c(F)cccc3Cl)nc12 | i | ? | -2% | 18µM* | 27%
CN1CCc2nc3ccccc3c(C(=O)OCC(=O)N(CCC#N)c3ccccc3)c2C1 | ? | i | 0% | -1% | 3%
Cc1c(/C=N/NC(N)=O)c2ccccn2c1C(=O)c1ccncc1 | i | i | -1% | -7% | 16%
COc1ccc(NC(=O)N2c3ccc(OC)cc3C(C)=CC2(C)C)cc1 | ? | i | -1% | -58% | 21µM*
OCCN(Cc1ccccn1)Cc1ccccn1 | i | i | 0% | · | ·
COc1cccc(N2CCN(Cc3nnnn3C3CCCCC3)CC2)c1 | 23µM* | i | 1% | 1% | 0%
CSS(=O)(=O)c1cccc2cccnc12 | i | i | 8% | ? | 18µM*
Cc1ccc2nc(-c3ccccc3)cc(C(=O)N(C)CC(=O)Nc3ccccc3Br)c2c1 | 21µM* | ? | 0% | -464% | ?
Fc1ccc(NC(=S)Nc2ccc(Cl)cc2Cl)cc1 | i | ? | ? | -6% | 20%
SMILES | KB-V1 MDR tox | KB-3-1 cytotox | PINK1 expr mod | SW480 rereplic | MCF10A rerep
O=C(CN1CCOCC1)Nc1ncc(Cc2cccc3ccccc23)s1 | 13µM* | i | · | 22% | ?
CCN(CC)CCNc1ccc(C)c2sc3ccc(O)cc3c(=O)c12 | 4.6µM* | ? | -4% | ? | 5%
COc1ccc(-c2nn(-c3ccccc3)cc2CN(C)CCn2ccnc2C)c(F)c1 | 9.2µM* | i | 0% | 0% | 2%
Cc1ccc(C)c(SCC(=O)Nc2cccnc2Cl)c1 | i | i | 2% | -16% | 1.6µM*
Cc1ccc(C)c(N2CCN(C(=O)C3CCN(S(=O)(=O)c4c(C)noc4C)CC3)CC2)c1 | ? | 8.2µM* | 0% | ? | 17%
O=C(Nc1nc(-c2nc3ccccc3s2)cs1)c1ccc(S(=O)(=O)N2CCOCC2)cc1 | 4.6µM* | ? | 1%[38.3 µM] | 2% | 22%
Cc1ccsc1CN1CCc2nnc(CCNC(=O)c3ccc(F)cc3)n2CC1 | · | · | 1% | · | ·
COc1ccc(NC(=O)CSc2nnc(-c3ccccn3)n2N)cc1Cl | 16µM* | i | -3%[38.3 µM] | -6% | 2%
CCOC(=O)N1CCN(C(=O)CS(=O)(=O)c2cn(Cc3ccccc3C)c3ccccc23)CC1 | ? | i | 4% | 0% | 2%
COc1ccc(NC(=O)C2CCC(N3C(=O)C4C5C=CC(C5)C4C3=O)CC2)cc1 (stereo not drawn) | i | i | 1% | 1% | -3%
Cc1ccc(S(=O)(=O)CCC(=O)Nc2ccc(Br)cc2C)cc1 | i | i | 1% | · | ·
CCOc1ccc(NC(=O)[C@@H]2CCCN2C(=O)c2cccs2)cc1S(=O)(=O)N1CCCCC1 | 9.2µM* | i | 0% | 8% | -1%
Cn1c(SCc2cccc([N+](=O)[O-])c2)nc2ccccc2c1=O | 2.6µM* | ? | 0% | 11% | ?
COc1ccc2c(C)c(CC(=O)NCCc3ccc(Cl)cc3)c(=O)oc2c1C | i | i | 1% | · | ·
Cc1ccc(NC2C(=O)NC(=O)NC2=O)cc1 | i | i | -3% | 11% | 23%
O=C(NCC1Cc2cc(F)cc(-c3cnccn3)c2O1)c1cccc(Cl)c1 (stereo not drawn) | · | · | 0% | · | ·
Cn1c(=O)cc(OCCCC(=O)Nc2cccc(Cl)c2)c2ccccc21 | ? | i | 9% | · | ·
O=C(O)c1cccc(-n2sc3ccccc3c2=O)c1 | i | ? | -2% | ? | ?
CCOC(=O)[C@]12CCCC=C1N(Cc1ccc3c(c1)OCO3)C(=O)[C@H](CC(=O)NCc1cccc3ccccc13)C2 | ? | i | 1% | · | ·
CCOc1cc(NC(=S)Nc2cccc(C)c2)c(OCC)cc1NC(=O)CC(C)C | 3.3µM* | i | 60%[38.3 µM] | 21% | 11%
